High-throughput results (PubChem)
Sampled rows, rich in hits. Any-hit rate of the full collection: about 2.9%.
MEKK2wt PB1 HTS – modulators of MEK5 binding to wildtype MEKK2, primary screen, biochemical, multiplex bead flow cytometry, Alexa488-MEK5 | Mitogen-activated protein kinase kinase kinase 2 (Homo sapiens), Q9Y2U5 | Alexa488-MEK5 binding to MEKK2 WT; actives lie on both sides | binding response (% of control), % at 10 µM | 290,000 tested, 1.1% active; in the data active = binding response below about 67% or above about 130%
CRFR2-BP antag – antagonists of CRF-BP/CRF-R2 complex, primary screen, cell-based, HEK293, calcium dye fluorescence, uHTS | 350,000 tested, 0.59% active | CRF-induced calcium fluorescence | inhibition, % at 11.8 µM;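 active = inhibition of the ligand-induced calcium signal above about 50% at the single tested concentration, limit read from the data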
MEKK3 PB1 HTS – modulators of MEKK3-MEK5 PB1 binding, primary screen, biochemical, wildtype MEKK3, multiplex bead flow cytometry, Alexa488-MEK5 | Mitogen-activated protein kinase kinase kinase 3 (Homo sapiens), Q99759 | bead-based flow cytometry, Alexa488-MEK5 binding to MEKK3; actives lie on both sides; 0 = blocked by unlabeled MEK5, 100 = vehicle | 290,000 tested, 1.4% active | binding response (% of control), % at 10 µM;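 active = binding response more than 3 SD above or below the average of its plate-row segment, actives on both sides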;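 note: Alexa488 bead fluorescence after subtracting the streptavidin-only scavenger bead signal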
CRFR2-BP ag – agonists of CRF-BP/CRF-R2 complex, primary screen, cell-based, HEK293, calcium dye fluorescence, uHTS | 350,000 tested, 0.46% active | calcium dye fluorescence (FLIPR); percent of saturating CRF peptide response | AID 588473, 2011 | activation, % at 13.2 µM | CRF-binding protein / CRF receptor 2 complex (human);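 active = activation of at least 50%, plus an integration ratio under a set limit after plate pattern correction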;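 note: plate controls were neutral control wells without compound for no effect and CRF at EC100 for full effect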
MEKK2mut PB1 HTS – MEK5 binding signal on mutant MEKK2 PB1, primary screen, biochemical, multiplex bead flow cytometry, Alexa488-MEK5; Alexa488-MEK5 binding to MEKK2 mutant; percent response, % at 10 µM; 290,000 tested, 0.35% active; AID 1530, 2009; in the data active = percent response above about 24%, passing the limit was not always enough
ABCB6 inh 2 – ABCB6 transporter inhibitors, primary screen, K562-ABCB6 cells, flow cytometry, MLPCN library; 360,000 tested, 0.19% active; K562-ABCB6 porphyrin accumulation, 1 h; hits give low values; fluorescence ratio to DMSO, % at 10 µM;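 active = fluorescence ratio to DMSO below 75%, the collection mean minus 3 SD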;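 note: signal is porphyrin accumulated inside mitochondria; 100% equals median channel fluorescence of DMSO control wells; lower ratio means ABCB6 inhibition with less porphyrin fluorescence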
Active calls of the source: *; x = not tested or not shown.

SMILES	MEKK2wt PB1 HTS	CRFR2-BP antag	MEKK3 PB1 HTS	CRFR2-BP ag	MEKK2mut PB1 HTS	ABCB6 inh 2
CC(C)CNC(=S)N1CCC(Cc2ccccc2)CC1	103	-3	101	3	-1	94
O=C1c2cccc3c(N4CCCCC4)ccc(c23)C(=O)N1c1ccccc1O	90	-241	104	259*	0	233
COCCCn1c(SCC(=O)Nc2ccccc2F)nnc1-c1ccoc1C	102	103*	101	-1	-3	95
Cc1cc(C)c(C)c(S(=O)(=O)Nc2ccccc2C(=O)O)c1C	82	85*	80	0	-4	99
CCN(CC)C(=O)[C@H]1CC(CC(=O)NC/C=C(\C)CCC=C(C)C)C(=O)N2CCc3c([nH]c4ccc(OC)cc34)[C@]12C (stereo partly drawn)	x	78*	x	-7	x	97
Cc1ccc(C(CC(=O)NCc2ccco2)c2ccc(OC(C)C)cc2)cc1 (stereo not drawn)	103	51*	83	3	-7	95
CCOC(=O)/C=c1/s/c(=C/c2ccc3cc(OC)ccc3c2)c(=O)n1CC(=O)NCC1CCCO1 (stereo not drawn)	x	-45	x	79*	x	99
C=CCNc1nc(C(=O)OCC(=O)NCc2cccc(Cl)c2)cs1	x	-1	x	0	x	94
CCc1ccc(N(CC(=O)N2CCCC2)S(C)(=O)=O)cc1	x	0	x	-1	x	80
Cc1cc(SCC(=O)c2ccc(Cl)cc2)nc(=O)[nH]1	100	81*	103	1	4	108
COc1ccc(-c2sc3ccccc3c2-c2ccc(OCCN3CCCCC3)cc2)cc1	x	62*	x	8	x	99
CCCN1CCN(CCCNC(=S)Nc2ccc3nc(N4CCN(CC)CC4)cc(C)c3c2)CC1	129	3	109	0	15	101
CCNC(=S)Nc1cc(OCC)c(NC(=O)c2ccco2)cc1OCC	99	4	97	-5	1	100
COc1cc(/C=C/c2noc(-c3ccccc3O)n2)cc(OC)c1OC	95	22	109	3	-2	99
FC(F)(F)c1cccc(-c2nc3nc(Cl)c(Cl)nc3[nH]2)c1	75	38	85	81*	5	96
COc1ccccc1-c1nnc(SCC(=O)Nc2ccc(S(N)(=O)=O)cc2)n1N	98	-2	97	2	-9	98
CC(Oc1cccc(Br)c1)C(=O)NNC(=O)CCS(=O)(=O)c1ccccc1 (stereo not drawn)	x	7	x	-1	x	100
COC(=O)CSC1=C(C#N)C(c2ccc(Cl)cc2)C(C(=O)OC)C(=O)N1 (stereo not drawn)	x	58*	x	-1	x	92
Nc1ccc2c3c(cccc13)C(=O)N(c1ccccc1)C2=O	101	-227	102	235*	4	108
CCc1cc2cc(C)cc(C)c2nc1SCC(=O)N1CCN(C(=O)c2ccco2)CC1	94	52*	98	5	-5	92
N#Cc1c(N2CCSCC2)nsc1-c1ccccc1Cl	98	4	99	1	-2	97
COc1cc(C=O)ccc1Oc1cnccn1	101	56*	103	0	0	110
Nc1ccc2nc3c(=O)n(CCc4ccccc4)c(=O)[nH]c3nc2c1	92	-143	100	195*	-8	147
N#Cc1ccc(CCc2ccccc2)[nH]c1=O	x	-3	x	1	x	97
COc1ccc(N2CCN(C(=O)CN3C(=O)NC4(CCCCCC4)C3=O)CC2)cc1	x	10	x	2	x	98
O=C1CSC(c2ccccc2F)N1c1cc(Cl)ccc1O (stereo not drawn)	95	53*	101	-1	2	103
